Laboratory results from PubChem BioAssay AID1159580 (chemical genetic matrix, 2015).
The campaign covered roughly 5,500 compounds. About 2,000 (36%) were called active. Roughly 18% stayed inconclusive and do not appear here. The list shows a part of the results. Unmarked numbers belong to inactive results. Cut-off read from the data, not from the text of the source: active = normalized growth mostly below about 0.91 (no sharp cut-off); inconclusive = no clear call, values can overlap the other calls; inactive = mostly above about 0.92.

Experiment: chemical genetic growth profiling, strain panel (AID 1159580);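 note: tested at 20 µM; growth read once vehicle control cultures reached saturation at 30 °C; 1 = growth at the plate median or of vehicle wells; lower values mean less growth of the strain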
Conditions: S. cerevisiae deletion strains, growth OD

Q: With CSC(=NNc1ccccc1)NC(=O)c1c(Cl)cccc1Cl as the compound, how does the normalized growth (locus YAR019C, strain CDC15, active compounds read low) read?
A: 0.972

Q: And the normalized growth (locus YBL105C, strain PKC1, active compounds read low)?
A: 0.967

Q: And the normalized growth (locus YBR135W, strain CKS1, active compounds read low)?
A: 0.967

Q: What about the normalized growth (locus YBR136W, strain MEC1, active compounds read low) of the same compound?
A: 0.972

Q: What about the normalized growth (locus YBR160W, strain CDC28, active compounds read low) of the same compound?
A: 0.967

Q: And the normalized growth (locus YDL017W, strain CDC7, active compounds read low)?
A: 0.981

Q: What about the normalized growth (locus YDL028C, strain MPS1, active compounds read low) of the same compound?
A: 0.975

Q: And the normalized growth (locus YDL101C, strain DUN1, active compounds read low)?
A: 0.974

Q: What about the normalized growth (locus YDL108W, strain KIN28, active compounds read low) of the same compound?
A: 0.963

Q: And the normalized growth (locus YDL132W, strain cdc53, active compounds read low)?
A: 0.98

Q: What about the normalized growth (locus YDL214C, strain PRR2, active compounds read low) of the same compound?
A: 0.89

Q: What about the normalized growth (locus YDR052C, strain DBF4, active compounds read low) of the same compound?
A: 0.975

Q: And the normalized growth (locus YDR054C, strain cdc34, active compounds read low)?
A: 0.961

Q: And the normalized growth (locus YDR226W, strain ADK1, active compounds read low)?
A: 0.969

Q: What about the normalized growth (locus YDR477W, strain SNF1, active compounds read low) of the same compound?
A: 0.923

Q: And the normalized growth (locus YER123W, strain YCK3, active compounds read low)?
A: 0.812

Q: What about the normalized growth (locus YER133W, strain GLC7, active compounds read low) of the same compound?
A: 0.918

Q: And the normalized growth (locus YFL009W, strain cdc4, active compounds read low)?
A: 0.972

Q: And the normalized growth (locus YFL029C, strain CAK1, active compounds read low)?
A: 0.958

Q: What about the normalized growth (locus YFR003C, strain YPI1, active compounds read low) of the same compound?
A: 0.971

Q: And the normalized growth (locus YFR019W, strain FAB1, active compounds read low)?
A: 0.904

Q: And the normalized growth (locus YFR028C, strain CDC14, active compounds read low)?
A: 0.967

Q: And the normalized growth (locus YGR040W, strain KSS1, active compounds read low)?
A: 0.887

Q: And the normalized growth (locus YGR052W, strain FMP48, active compounds read low)?
A: 0.951

Q: What about the normalized growth (locus YGR092W, strain DBF2, active compounds read low) of the same compound?
A: 0.82

Q: What about the normalized growth (locus YHR030C, strain SLT2, active compounds read low) of the same compound?
A: 0.909

Q: And the normalized growth (locus YHR079C, strain IRE1, active compounds read low)?
A: 0.896

Q: What about the normalized growth (locus YHR082C, strain KSP1, active compounds read low) of the same compound?
A: 0.938

Q: And the normalized growth (locus YHR205W, strain SCH9, active compounds read low)?
A: 0.921

Q: And the normalized growth (locus YIL147C, strain SLN1, active compounds read low)?
A: 0.975

Q: And the normalized growth (locus YJL095W, strain BCK1, active compounds read low)?
A: 0.902

Q: And the normalized growth (locus YJL128C, strain PBS2, active compounds read low)?
A: 0.945

Q: What about the normalized growth (locus YJL157C, strain FAR1, active compounds read low) of the same compound?
A: 0.886

Q: What about the normalized growth (locus YJR016C, strain ILV3, active compounds read low) of the same compound?
A: 0.966

Q: And the normalized growth (locus YJR066W, strain TOR1 (second series), active compounds read low)?
A: 0.904

Q: What about the normalized growth (locus YJR066W, strain TOR1, active compounds read low) of the same compound?
A: 0.968

Q: And the normalized growth (locus YKL048C, strain ELM1, active compounds read low)?
A: 0.882

Q: And the normalized growth (locus YKL067W, strain YNK1, active compounds read low)?
A: 0.892

Q: And the normalized growth (locus YKL101W, strain HSL1, active compounds read low)?
A: 0.867

Q: What about the normalized growth (locus YKL193C, strain SDS22, active compounds read low) of the same compound?
A: 0.969

Q: And the normalized growth (locus YKL203C, strain TOR2, active compounds read low)?
A: 0.969

Q: And the normalized growth (locus YLR113W, strain HOG1, active compounds read low)?
A: 0.738 (active)

Q: And the normalized growth (locus YLR133W, strain CKI1, active compounds read low)?
A: 0.872

Q: What about the normalized growth (locus YLR403W, strain SFP1, active compounds read low) of the same compound?
A: 0.897

Q: What about the normalized growth (locus YML070W, strain DAK1, active compounds read low) of the same compound?
A: 0.806

Q: And the normalized growth (locus YMR001C, strain CDC5, active compounds read low)?
A: 0.965

Q: And the normalized growth (locus YMR205C, strain PFK2 (second series), active compounds read low)?
A: 0.887

Q: And the normalized growth (locus YMR277W, strain FCP1, active compounds read low)?
A: 0.975

Q: And the normalized growth (locus YNL006W, strain LST8, active compounds read low)?
A: 0.97

Q: What about the normalized growth (locus YNL020C, strain ARK1, active compounds read low) of the same compound?
A: 0.88

Q: What about the normalized growth (locus YNL161W, strain CBK1, active compounds read low) of the same compound?
A: 0.979

Q: What about the normalized growth (locus YNL183C, strain NPR1, active compounds read low) of the same compound?
A: 0.927

Q: What about the normalized growth (locus YNL207W, strain RIO2, active compounds read low) of the same compound?
A: 0.97

Q: And the normalized growth (locus YNL222W, strain SSU72, active compounds read low)?
A: 0.961

Q: What about the normalized growth (locus YNL307C, strain MCK1 (second series), active compounds read low) of the same compound?
A: 0.817

Q: What about the normalized growth (locus YOL078W, strain AVO1, active compounds read low) of the same compound?
A: 0.968

Q: What about the normalized growth (locus YOL136C, strain PFK27, active compounds read low) of the same compound?
A: 0.842

Q: What about the normalized growth (locus YOR061W, strain CKA2, active compounds read low) of the same compound?
A: 0.798

Q: What about the normalized growth (locus YOR119C, strain RIO1, active compounds read low) of the same compound?
A: 0.961

Q: What about the normalized growth (locus YOR231W, strain MKK1, active compounds read low) of the same compound?
A: 0.82

Q: And the normalized growth (locus YOR329C, strain SCD5, active compounds read low)?
A: 0.976

Q: And the normalized growth (locus YPL031C, strain PHO85, active compounds read low)?
A: 0.917

Q: What about the normalized growth (locus YPL153C, strain RAD53, active compounds read low) of the same compound?
A: 0.91

Q: And the normalized growth (locus YPL204W, strain HRR25, active compounds read low)?
A: 0.906

Q: And the normalized growth (locus YPL209C, strain IPL1, active compounds read low)?
A: 0.972

Q: And the normalized growth (locus YPL256C, strain CLN2, active compounds read low)?
A: 0.814 (active)

Q: And the normalized growth (locus YPR025C, strain CCL1, active compounds read low)?
A: 0.968

Q: What about the normalized growth (locus YPR106W, strain ISR1, active compounds read low) of the same compound?
A: 0.955

Q: And the normalized growth (locus YPR111W, strain DBF20, active compounds read low)?
A: 0.948

Q: What about the normalized growth (strain NNK1, active compounds read low) of the same compound?
A: 0.964

Q: And the normalized growth (strain TSCII, active compounds read low)?
A: 0.968
